Screens as filed in PubChem.
HCMV inh: human cytomegalovirus inhibition; AID 1259415; HFF cells, HCMV-luciferase reporter, 72 h; active compounds read low; activity change, negative = inhibition, % at 57.5 µM; hit rate 4.5% among 410,000; in the data active means activity change below about -60%; inconclusive means no clear call, values can overlap the other calls; inactive means above about -39%; further: on the % scale 0 is the no-effect control and ±100 the full control effect
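After 16 h attachment at 37C, HFF cells received test compound and HCMV-luciferase (1 PFU/cell); reporter luminescence read 72 h later, data normalized against buffer-only and known inhibitor Salinomycin.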
Shiga toxin inh: blocks Shiga toxin action in Vero cells | Vero cells, Shiga toxin protein synthesis inhibition reporter | hit rate 9.2% among 290,000 | inhibition, % at 38.7 µM; in the data active means inhibition mostly above about 28%, no sharp cut-off; inactive means mostly below about 43%; further: 0% is about no effect
Pf growth 48h: inhibits P. falciparum growth in the first generation, 48 h; P. falciparum luciferase growth in erythrocytes, 48 h; Potency, µM (doses to about 28.7 µM), for inactives: at the highest dose activity change, negative = inhibition, hits mostly inhibitors; hit rate 5.9% among 310,000; further: potency means the concentration at half of the fitted maximal effect; on the % scale 0 is the no-effect control and ±100 the full control effect
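Compounds are pin-transferred into medium, infected erythrocytes (2% hematocrit, 0.1% parasitemia final) are added, and plates sit one parasite generation at 37 C in 5% CO2. Detection reagent is then added and luminescence measured.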
CHX counter: counter-screen for Shiga toxin inhibitors: cycloheximide protein synthesis inhibition. cell reporter, cycloheximide protein synthesis inhibition counterscreen. max response, %. hit rate 12% among 300,000. AID 2314; in the data active means max response mostly above about 13%, no sharp cut-off; inactive means mostly below about 14%; further: read at 38.3 µM for the half of the compounds with a filed dose; 0% is about no effect
HCV inhibitor: HCV inhibition | Huh7.5.1 HCVcc-Cre infection, luciferase reporter, 44 h | Potency, µM (doses to about 41.8 µM), without a hit: at the highest dose activity change, negative = inhibition, actives largely listed as inhibitors | hit rate 3.4% among 340,000 | AID 651820; further: potency means the concentration at half of the fitted maximal effect; on the % scale 0 is the no-effect control and ±100 the full control effect
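Whole-lifecycle infectious HCVcc-Cre system; cells 1,000/well, compound then virus (~0.5 moi) added 4 h after plating, 44 h culture. Luciferase read 15 sec following 15 min substrate incubation, room temp.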
Pf growth 96h: P. falciparum growth inhibition at 96 hours; P. falciparum luciferase reporter growth, 96 h; Potency, µM (top dose mostly 28.7 µM), without a hit: at the top dose activity change, negative = inhibition, usual class: inhibitors; hit rate 6.9% among 320,000; AID 504834; further: potency means the concentration at half of the fitted maximal effect; on the % scale 0 is the no-effect control and ±100 the full control effect
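96 h incubation, 37 C, 5% CO2, of luciferase-reporter P. falciparum-infected RBCs (2% hematocrit, 0.05% parasitemia final) with test compounds; endpoint luminescence.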
Active calls of the source: *; i = inactive; ? = inconclusive; · = not tested or not shown; + = active, no number. This is a sample that favours compounds with a hit; in the whole collection about 21% have one here. Unless noted, the call rests on the fitted dose curve; in most records, active means well fitted inhibition curve with a large enough effect; inconclusive means small, poorly fitted or top-dose-only effect, or another doubt; inactive means no such curve, though single readings can be large or run the other way.

SMILES | HCMV inh | Shiga toxin inh | Pf growth 48h | CHX counter | HCV inhibitor | Pf growth 96h
CCOC(=O)/C(N=O)=C(\O)C1CCN(C(=O)OCC)CC1 | 16.8 | -8.7 | · | -2.7 | 0.4% | 13.1µM*
Cc1[nH]c2ccccc2c1/C=C/C(=O)c1ccncc1 | -18.5 | 18.7 | ? | 8.4 | ? | ?
CCC(CC)C(=O)Nc1nnc(-c2cccs2)s1 | 41.0 | 57.1 | 50.9% | 21.2* | -2.4% | -58.4%
CN(C(=S)Nc1ccc(Oc2ccccc2)cc1)c1ccc(O)cc1 | -28.1 | 17.3 | -9.7% | 15.5 | ? | -16.3%
Cc1ccc(CSc2nc(=O)c3c(C)cc(C)nc3n2C2CC2)cc1 | -101.3* | · | · | · | · | ·
CC(C)C[C@H](NC(=O)c1nc[nH]c1C(=O)N1CCN(C(=O)OC(C)(C)C)CC1)C(=O)OCc1ccccc1 | 20.7 | 9.5 | ? | -0.2 | 14.8% | ?
COc1ccc(NC(=O)c2cccc(N3C(=O)c4cccc([N+](=O)[O-])c4C3=O)c2)cc1 | 11.8 | 25.7 | 16.9% | 24.3* | 8.7% | 25.2%
Cc1nn(C2CCS(=O)(=O)C2)c(C)c1CN(C)C(=O)c1ccc(F)cc1 (configuration not stated) | 11.7 | · | · | · | · | ·
COc1ccc(CCC(=O)NC(C)C2CCCO2)cc1 (configuration not stated) | 4.5 | -25.0 | 104.1% | -1.9 | 10.7% | ?
Cc1nc([N+](=O)[O-])cn1CC(Cl)Cn1cc([N+](=O)[O-])nc1C | -3.2 | · | · | · | · | ·
CCn1c(SCc2ccc(C#N)cc2)nnc1-c1ccc(S(=O)(=O)N2CCCCC2)cc1 | -69.9* | -0.8 | 1.47µM* | 8.9 | 7.94µM* | -1.9%
COc1ccc(C(C)=O)cc1COC(=O)c1cnc(Cl)c(Cl)c1 | 71.4 | -14.6 | -6.9% | 0.8 | 11.2µM* | -6.8%
CC(C(=O)NC(C)(C)C)n1c(-c2ccc3c(c2)OCO3)nc2ccccc21 (configuration not stated) | 15.5 | · | · | · | · | ·
COCCNC(=O)C1CCCN(C(=O)c2ccnc(Cl)c2)CC1 (configuration not stated) | -68.5* | · | · | · | · | ·
CN(C)CCCOc1ccc2c(c1)Sc1ccccc1CC2=O | -16.8 | 23.0 | 5.0% | 20.9* | 10µM* | -29.0%
CCOC(=O)c1c(C)[nH]c(C)c1S(=O)(=O)N1CCCC(C(=O)N2CCN(c3ccc(Cl)cc3)CC2)C1 (configuration not stated) | -23.3 | · | · | · | · | ·
CCOc1ccc(-c2nc(CSCC(=O)NCc3ccco3)c(C)o2)cc1 | ? | 10.7 | ? | -3.3 | ? | 13.1µM*
Cc1ccc(C23CC4CC(CC(C(=O)N5CCN(C)CC5)(C4)C2)C3)cc1 | 0.0 | -2.3 | ? | -0.7 | 2.51µM* | ?
Cc1ccc(OCc2ccccc2C)c([N+](=O)[O-])n1 | 25.4 | 33.5 | 14.0% | 40.7* | ? | -4.4%
O=C(NCc1n[nH]c(=S)n1-c1ccc(Cl)c(Cl)c1)c1ccco1 | -13.2 | -5.3 | ? | -2.5 | 25.0% | 14.7µM*
COc1cc2c(cc1OC)CN(Cc1cc(=O)n3c(-c4ccccc4)csc3n1)CC2 | -73.3* | -1.9 | ? | 11.3 | -29.7% | ?
COc1ccc(C(C(=O)NCC2CCCO2)N(C(=O)c2snc(C(N)=O)c2N)c2ccccc2C)cc1OC (configuration not stated) | -32.3 | -13.6 | 11.7µM* | 9.0 | -17.6% | 34.0%
CC(=O)c1ccccc1NC(=O)c1ccc(N2CCCC2=O)cc1 | -9.2 | · | 44.2% | · | 12.6µM* | 35.9%
CCN(CC)C(=O)Cn1cc(S(=O)(=O)CC(=O)NCCc2ccccc2)c2ccccc21 | -39.8 | -15.6 | 16.9% | -1.8 | 11.3% | -27.1%
Cc1ccc(NC(=O)C2CCN(S(=O)(=O)c3ccc4c(c3)NC(=O)C(C)S4)CC2)c(C)c1 (configuration not stated) | 0.0 | 10.7 | ? | -0.5 | ? | ?
SMILES | HCMV inh | Shiga toxin inh | Pf growth 48h | CHX counter | HCV inhibitor | Pf growth 96h
O=C(CN1C(=O)c2cccnc2Oc2ccc(Cl)cc21)N1CCOCC1 | ? | -12.3 | -5.4% | -4.5 | 21.4% | -11.2%
COc1ccc(OC)c(NC(=O)C2CCCCC2)c1 | -21.8 | -8.5 | 1.7% | -3.0 | ? | 18.6%
N#Cc1cc2c(nc1SCc1ccccc1)CCCC2 | -36.6 | -3.4 | -11.3% | -0.9 | 1.4% | ?
CCn1nnc(NC(=O)c2ccc(-c3ccc(Cl)cc3)o2)n1 | 39.3 | 34.9* | 0.7% | 35.9* | ? | -8.7%
O=C(CN(CC1CCCO1)C(=O)c1nsc(Cl)c1Cl)NC1CCCC1 (configuration not stated) | -66.4* | 54.6 | 6.6% | -4.4 | 24.4% | ?
CCOC(=O)c1cc(C)n(CC2CCC(C(=O)Nc3cccc(C)c3)CC2)c1C (configuration not stated) | -38.0 | · | · | · | · | ·
Cc1ccc2c(=O)c(C(=O)c3cccc(Cl)c3)cn(CC(=O)NCc3ccc(F)cc3)c2n1 | 4.3 | · | · | · | · | ·
CC(C)CCCC(C)CCCC(C)CCCCC(C)CCCC(C)CCCC(C)C (configuration not stated) | · | · | 0.4% | · | · | -4.5%
CC1CCCCN1C(=O)C1CCCCN1S(=O)(=O)c1cccc([N+](=O)[O-])c1 (configuration not stated) | ? | 7.7 | -8.4% | -1.2 | 6.7% | -1.9%
COc1ccc(CC2(CO)CCN(Cc3cnn(-c4ccc(F)cc4)c3)CC2)cc1 | -10.3 | -14.1 | ? | -3.6 | 10µM* | ?
COc1ccccc1C(=O)NC1(C(F)(F)F)C(=O)Nc2c1c(=O)[nH]c(=O)n2CCc1ccccc1 (configuration not stated) | -9.8 | · | · | · | · | ·
O=C(COC(=O)c1cc[n+]([O-])cc1)Nc1ccc(Cl)cc1C(F)(F)F | · | · | 8.9% | · | 31.1% | 27.6%
CCc1ccc2oc(=O)cc(CN3CCC(C)CC3)c2c1 | -22.1 | -11.1 | 1.31µM* | -6.2 | ? | 2.94µM*
O=C1/C(=C/c2ccsc2)N2CCC1CC2 | 22.7 | -6.2 | ? | 4.0 | 7.1% | ?
CCOc1ccccc1CNC(=O)CCc1c(C)nn(-c2ccc(N3CCCC3)nn2)c1C | -60.3* | · | · | · | · | ·
N/C(Cc1ccc(Cl)c(Cl)c1)=N\OC(=O)c1ccc(Br)o1 | 40.3 | -4.0 | 14.7µM* | -2.1 | 3.1% | 14.7µM*
O=C(NCC1CC1)c1onc(CSc2nc3ccccc3[nH]2)c1C(=O)NCC1CC1 | ? | -4.5 | ? | -1.4 | -12.7% | 10.4µM*
CCN(CC)C(=O)C(=O)N/N=C/c1cccs1 | -9.8 | -1.1 | 38.7% | 7.7 | 0.1% | 0.0%
Cc1ccc(NC(=O)Cn2ncn3c(cc4ccccc43)c2=O)cc1C | 7.0 | · | · | · | · | ·
COc1ccc(/C=C/C(=O)OCC(=O)c2ccc3c(c2)NC(=O)CO3)c(OC)c1 | ? | -10.4 | 21.9% | -1.5 | 11.2µM* | 26.4%
Cc1ccc(C)c(N2CCN(C(=O)Nc3ccc4c(c3)N(C)C(=O)CS4)CC2)c1 | -15.9 | 6.5 | ? | -2.2 | 10µM* | 34.9%
Cc1ccc(NCc2cccn2-c2nnc(N3CCCCCC3)s2)cc1 | -27.6 | · | · | · | · | ·
